Reference: PubChem BioAssay (EPA / NIEHS)
Records with an inconclusive call do not appear. Active and inactive are the calls of the source. How the source made its calls: active means hit-call score of the fitted dose curve at least 0.9, where 1 is the maximum; inconclusive means response in the unintended direction; inactive means score below 0.9.

assay: CCTE_Harrill_HTTr_CellCount_MCF7: CCTE's Cell Proliferation Assessment for the High-Throughput Transcriptomics (HTTr) Platform, Harrill Lab (AID 2284012);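 further: count of Hoechst-stained nuclei per well by high-content imaging in MCF-7 cells; cells exposed to compound for six hours; intended direction is loss of nuclei count meaning fewer cells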
Method in brief: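 Readout: Hoechst nuclear count by high-content imaging. MCF-7, 8-point dilution series, 6 h exposure. Bidirectional fit vs DMSO baseline.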

Row | Compound | outcome | AC50
1 | CCOC(=O)OC1=C(c2cc(C)ccc2C)C(=O)NC12CCC(OC)CC2 (stereo unspecified) | inactive | 
2 | CCCSP(=S)(OCC)Oc1ccc(Cl)cc1Cl (stereo unspecified) | inactive | 
3 | CC(C)N(C(=O)CCl)c1ccccc1 | inactive | 
4 | COc1ccccc1N | inactive | 
5 | CC(C)=CC1C(C(=O)OCc2cccc(Oc3ccccc3)c2)C1(C)C (stereo unspecified) | inactive | 
6 | OCCN(CCO)CCO | inactive | 
7 | Brc1ccc(Br)cc1 | inactive | 
8 | Clc1cccc(Cl)c1 | inactive | 
9 | CCC[CH2][Sn]([Cl])([Cl])[CH2]CCC | inactive | 
10 | Cc1cccc(C)c1NC(=O)CN1CCCC1=O | inactive | 
11 | Nc1ccc(N)cc1 | inactive | 
12 | CNC(=O)O/N=C/C(C)(C)S(C)(=O)=O | inactive | 
13 | N#CCC#N | inactive | 
14 | CCOc1cc(C=O)ccc1O | inactive | 
15 | Cc1cc(SCc2sc(-c3ccc(C(F)(F)F)c(F)c3)nc2C)ccc1OCC(=O)O | inactive | 
16 | COCCl | inactive | 

Row | Compound | outcome | AC50
17 | CCOCn1c(-c2ccc(Cl)cc2)c(C#N)c(Br)c1C(F)(F)F | inactive | 
18 | CNC(=O)CSP(=O)(OC)OC | inactive | 
19 | OC[C@@H](O)[C@H]1O[C@@H]2O[C@H](C(Cl)(Cl)Cl)O[C@@H]2[C@H]1O | inactive | 
20 | CC(C=O)Cc1ccc2c(c1)OCO2 (stereo unspecified) | inactive | 
21 | Clc1cnc(Oc2ccc(Oc3ncc(Cl)cc3Cl)cc2)c(Cl)c1 | inactive | 
22 | O=C1C=CC(=O)c2ccccc21 |  | 76.2 µM (active)
23 | Nc1ncn[nH]1 | inactive | 
24 | O=[N+]([O-])c1cccc2ccccc12 | inactive | 
25 | C[C@H]1C(=O)O[C@@H]2CCN3CC=C(COC(=O)[C@](C)(O)[C@]1(C)O)[C@H]23 | inactive | 
26 | O=C(NC(=O)c1c(F)cccc1F)Nc1ccc(Cl)cc1 | inactive | 
27 | O=CCCl | inactive | 
28 | Cc1cc(Cl)ccc1N | inactive | 
29 | Cc1cc(Cl)ccc1OCCCC(=O)O | inactive | 
30 | Oc1c(Cl)cc(Cl)cc1Cl | inactive | 
31 | Cc1cc(C(C)(C)c2ccc(O)c(C)c2)ccc1O | inactive | 
